In PubChem BioAssay (NCATS):
Results filed as inconclusive are left out. A call without a number means that no potency is given here. Calls of active or inactive are those of the source. Calls come from the whole dose curve; as a rule, active = well fitted cell-killing curve with a large enough effect; inconclusive = small, poorly fitted or top-dose-only effect; inactive = flat fitted curve, though single readings scatter.

Experiment: Cell Viability - LYMP2-022 (AID 987); note: nearly all actives have a fitted effect of over 55% in size
Details: LYMP2-022 lymphoblastoid cell viability; series mostly up to 92.2 µM
Description: NIH Chemical Genomics Center [NCGC]
NIH Molecular Libraries Screening Centers Network [MLSCN]
National Institutes of Environmental Health Sciences [NIEHS]
National Toxicology Program [NTP]
We have developed a 1536-well cell-based assay for quantitative high throughput screening (qHTS) against a number of cell lines to determine in vitro cytotoxicity of small molecules. This particular assay uses a human lymphoblastoid cell line (LYMP2-022) purchased from Coriell Institute for Medical Research.
NCGC Assay Protocol Summary:
The CellTiter-Glo luminescent cell viability assay (Promega) is a homogeneous method to measure the number of viable cells in culture. The end point readout of this assay is based on quantitation of intracellular ATP, an indicator of metabolic activity, using the luciferase reaction. Luciferase catalyzes the oxidation of beetle Luciferin to oxyluciferin and light in the presence of ATP. The luminescent signal is proportional to amount of ATP present.
Using the CellTiter-Glo luminescent cell viability assay, the amount of cellular ATP was measured in the lymphoblastoid cell line with complete culture medium following compound treatment for 24 hours. The assay was performed in opaque white Kalypsys 1536-well plates. In the screen, tetraoctylammonium bromide was used as positive control. Library compounds were measured for their ability to cause acute toxicity in the cell line, as reflected by a decrease in intracellular ATP levels, in a concentration-dependent manner. […] AC50 values were determined from concentration-response data modeled with the standard Hill equation.
qHTS protocol for CellTiter Glo lymphoblastoid cellular assay
[Step] [Parameter] [Value] [Description]
1. Reagent; 5 uL; 2500 lymphoblastoid cells/well
2. Time; 5 hr; 37 C incubation
4. Controls; 23 nL; Tetraoctylammonium bromide 6.4pM to 92 uM
5. Time; 24 hr; 37 C incubation
6. Reagent; 5 uL; CellTiter Glo reagent
7. Time; 30 min; Room Temperature
8. Detection; Luminescence; Viewlux plate reader
Keywords: cell viability, cytotoxicity, lymphoblastoid cell line, luminescence, NTPHTS, NTPHTS_NCGC, NIEHS, DSSTox, MLSMR, MLSCN, NIH Roadmap, qHTS, NCGC
Potency is the fitted concentration of half-maximal effect.

Row | Structure (SMILES) | Potency
1 | COc1ccc(C=O)cc1 | inactive
2 | [N-]=[N+]=[N-] | inactive
3 | Cc1cnc[nH]1 | inactive
4 | Nc1c(Br)cc([N+](=O)[O-])cc1[N+](=O)[O-] | inactive
5 | CC(C)(Cl)[N+](=O)[O-] | inactive
6 | Oc1cc(Cl)ccc1Cl | inactive
7 | C=CCO | inactive
8 | Cc1ccc(N)c(N)c1 | 12.6 µM (active)
9 | COP(=S)(OC)SCn1nnc2ccccc2c1=O | inactive
10 | CCN(N=O)C(N)=O | inactive
11 | Oc1c(Cl)cccc1Cl | inactive
12 | CN(C)c1ccc(N=Nc2ccccc2)cc1 | inactive
13 | CCC[N+](=O)[O-] | inactive
14 | Oc1ccc(Cl)c(Cl)c1Cl | inactive
15 | CN(C)c1ccccc1 | inactive
16 | COc1cc(-c2ccc(N)c(OC)c2)ccc1N | inactive
17 | Cl/C=C\Cl | inactive
18 | BrCCc1ccccc1 | inactive
19 | Brc1cccc(-c2ccccc2)c1 | inactive
20 | Clc1ccc(C(c2ccccc2Cl)C(Cl)(Cl)Cl)cc1 (stereo not given) | inactive

Row | Structure (SMILES) | Potency
21 | c1ccc(P(c2ccccc2)c2ccccc2)cc1 | inactive
22 | Nc1cc(Cl)ccc1Cl | inactive
23 | O=c1ccc(=O)[nH][nH]1 | inactive
24 | COC(=O)Nc1nc2ccccc2[nH]1 | inactive
25 | OCCBr | inactive
26 | CCCCCC[N+](=O)[O-] | inactive
27 | ClCCOCOCCCl | inactive
28 | CCCCCCCCCCCCCl | inactive
29 | CC(C)(C)c1ccccc1O | inactive
30 | Cc1cccc(N)c1C | inactive
31 | COc1ccccc1N | inactive
32 | Oc1cccc(Cl)c1 | inactive
33 | Cc1ccc2c(C)cccc2c1 | inactive
34 | CC(C)CC(C)N (stereo not given) | inactive
35 | COC(=O)Nc1cccc(OC(=O)Nc2cccc(C)c2)c1 | inactive
36 | Oc1cc(Cl)c(Cl)c(Cl)c1Cl | inactive
37 | Cl/C=C/Cl | inactive
38 | OCCOCCO | inactive
39 | Nc1ncc([N+](=O)[O-])s1 | inactive
40 | CCCCOC(C)=O | inactive
